Screening results (PubChem)
Most compounds without a hit are left out; they make up all but 4.8% or so of the library.
hcDAF12 agonist: activates DAF-12 receptor from parasite H. contortus. AID 652067. 370,000 tested, 1.4% active. activation, % at 6.8 µM. HEK293 hcDAF-12 lit1-tk-luc reporter, luminescence; 0% DMSO, 100% Δ7-dafachronic acid;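 active = activation above the mean of all tested compounds plus 3 SD, cut at about 5.5% in these data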;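 also: 100% = response to 3 µM Δ7-dafachronic acid high control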
ssDAF12 agonist: activators of S. stercoralis DAF-12 nuclear receptor; AID 652126; HEK293 ssDAF-12/GRIP1 lit1-tk-luc reporter, luminescence; % of 3 µM dafachronic acid response; activation, % at 6.8 µM; 370,000 tested, 1% active;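 active = activation above the mean over all tested compounds plus 3 SD, cut at about 0.9% in these data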;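 also: 0% = DMSO-only wells and 100% = 3 µM delta7-dafachronic acid wells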
DAX1 inh-1: inhibits human nuclear receptor DAX1. P51843. HEK293 Gal4-DAX1 luciferase reporter, luminescence. inhibition, % at 6.75 µM. 340,000 tested, 0.99% active;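 active = inhibition above the mean over all tested compounds plus 3 SD, cut at about 4.2% in these data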;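 also: 0% = DAX1-transfected cells with DMSO and 100% = empty-vector control cells with DMSO; inhibition shows as a rise in luminescence from relieved DAX1 repression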
Target sequence (P51843 207-470 limits assumed): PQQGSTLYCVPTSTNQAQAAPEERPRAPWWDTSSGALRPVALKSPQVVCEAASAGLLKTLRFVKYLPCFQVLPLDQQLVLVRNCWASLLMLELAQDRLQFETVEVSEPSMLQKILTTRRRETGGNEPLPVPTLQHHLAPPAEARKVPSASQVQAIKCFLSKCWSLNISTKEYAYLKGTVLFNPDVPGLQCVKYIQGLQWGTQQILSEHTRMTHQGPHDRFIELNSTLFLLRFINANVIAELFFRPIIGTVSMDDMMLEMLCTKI
NR1D1 modulator: Rev-erb alpha (human) modulation; Rev-erbα–FITC-DNA binding, fluorescence polarization, 90 min; activity, % at 10 µM; 370,000 tested, 0.79% active; AID 1259318;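 active = activity above about 14%, limit read from the data; passing the limit was not always enough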;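 also: 0% = DMSO wells with 35 nM protein and 100% = DMSO wells with 750 nM protein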
hgDAF-12 ag: hgDAF-12 agonism, primary luciferase screen; 370,000 tested, 1.8% active; HEK293 GAL4-hgDAF12 UAS-luciferase reporter, agonist luminescence; normalized to butyrate control; activation, % at 6.8 µM;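 active = activation above a cutoff set at the mean of all screened compounds plus 3 SD, cut at about 10% in these data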;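 also: 0% = DMSO wells and 100% = sodium butyrate wells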
DAX1 inh-2: DAX1 (NR0B1) inhibition, primary screen. HEK293T StAR-luciferase reporter, SF-1/DAX-1 repression relief. inhibition, % at 6.8 µM. 370,000 tested, 1.1% active. AID 652010;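 active = inhibition above the mean over all tested compounds plus 3 SD, cut at about 3.6% in these data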;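 also: 0% = DAX-1 cells with DMSO and 100% = cells lacking DAX-1 with DMSO; higher inhibition means more luminescence from relief of DAX-1 repression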
* marks the source's active call; other numbers are inactive results; . = not tested or not shown.

SMILES	hcDAF12 agonist	ssDAF12 agonist	DAX1 inh-1	NR1D1 modulator	hgDAF-12 ag	DAX1 inh-2
Cc1ccc(S(=O)(=O)N(C)[C@H]2C[C@H]3c4[nH]c5c(-c6ccccc6)cccc5c4CCN3C(=O)[C@H]2[C@H](C)O)cc1	0	-1	.	-6	5	0
O=C(CN1C(=O)C(=O)N(C2CCCC2)C1=O)NCCc1ccc(F)cc1	0	-1	-1	0	0	-1
O=C(NCc1cccc(C(F)(F)F)c1)O[C@H]1CC[C@@]23CCCN2C(=O)CCC[C@H]3C1	-2	-2	.	5	-1	.
Cc1nc(CSc2nnc(C)s2)cs1	-1	-1	4.7*	-3	3	1
COc1cc2c(c(OC)c1OC)C1(CCCCC1)CC2NCC=C(C)C (stereo not given)	1	-1	.	-4	1	1
FC(F)(F)c1ccccc1CN1CCCc2nc(-c3ccc(Br)cc3)ccc21	0	2.6*	.	9	7	2
CCCCS(=O)(=O)N[C@@H](Cc1ccc(OCCCCC2CCNCC2)cc1)C(=O)O	.	.	.	-4	.	.
C/C(=N\Nc1ccccc1)c1c(O)cc(C)oc1=O	-2	-1	3	-7	1	0
CC(=O)Oc1ccc(C(=O)[C@H]2[C@H]3C(=O)N(c4ccc(C)cc4C)C(=O)[C@H]3[C@@H]3C=CC=NN32)cc1	-1	-1	4.2*	2	1	0
CCOC(=O)[C@]12CCCC3=C1N(CCC3)C(=O)[C@@H](CC(=O)N1CCN(C(=O)C3CC3)CC1)C2	0	-1	.	2	-1	1
Clc1ccc(-n2nnnc2-c2cnc3ccc(Cl)cc3c2-c2ccccc2)cc1	-1	-1	6.2*	14	1	0
O=C(CCCOc1ccccc1)Nc1nnc(C2CCCO2)s1 (stereo not given)	0	-1	1	-4	1	0
Cc1ccc(-n2c(Cn3ncc4ccccc4c3=O)n[nH]c2=S)cc1	1	1.3*	1	6	-1	0
CCC(=O)Nc1nc2ccc3nc(C)sc3c2s1	2	0	1	-2	11*	3
NC(=O)C1CCN(C(=O)c2ccc(CS(=O)(=O)c3c(Cl)cccc3Cl)o2)CC1	-1	-1	6.9*	2	4	0
Cc1ccccc1S(=O)(=O)N(C)C[C@@H]1OCc2cn(nn2)CCCC(=O)N([C@@H](C)CO)C[C@H]1C	-1	-1	.	3	0	1
CN=c1scc(-c2ccc(F)cc2)n1/N=C/c1ccc(O)c(O)c1	6.3*	-1	-1	-4	0	1
CNC(C)C#Cc1ccc2c(=O)c3cc(C)c(C)cc3oc2c1 (stereo not given)	3	0	-2	-7	11*	1
NNc1nc(-c2ccccc2)cs1	6.0*	0	2	1	4	1
CCc1c(C)nc2cc(-c3ccc(Cl)cc3)[nH]n2c1=O	3	0	4.8*	2	11*	2
COC(=O)c1c(-c2ccc(F)cc2)csc1NC(=O)C1CCCO1 (stereo not given)	-1	-2	-1	5	12*	3
COC(=O)c1cc2c(c3c4cc(OC)ccc4n(S(C)(=O)=O)c13)C(=O)N(C)C2	0	-1	.	3	-1	-1
COc1cc(C=NN=c2sc3ccccc3n2C)ccc1OCCO	-1	0	.	7	12*	2
O=C(NC(=S)Nc1nc2ccc(F)cc2s1)c1ccco1	5.8*	2.6*	2	-1	5	2
Cc1cc[n+](CC(=O)Nc2nc3ccccc3s2)cc1	1	1.9*	1	3	4	0
SMILES	hcDAF12 agonist	ssDAF12 agonist	DAX1 inh-1	NR1D1 modulator	hgDAF-12 ag	DAX1 inh-2
COc1ccc(O)cc1CN1CCN(c2ncc(Cc3ccccc3)cn2)CC1	-2	0	.	0	-1	-1
CCCCOc1ccc(C(=O)NC2CCCCN(Cc3cccc(C(F)(F)F)c3)C2=O)cc1 (stereo not given)	-6	-2	.	6	3	-4
COC(=O)C1=C(C)N(C)C(=NCc2ccccc2C(F)(F)F)NC1c1ccc(F)cc1 (stereo not given)	2	-1	.	0	3	-2
COC(=O)c1ccc2nc(-c3cccc(Cl)c3)c(Cc3cccc(Cl)c3)n2c1	2	0.9*	.	-1	3	3
O=C(NCc1ccccc1Cl)C1CCCN(c2nc3ccccc3o2)C1 (stereo not given)	-2	-2	.	-9	3	0
O=C(CSc1nc2c([nH]c3ccccc32)c(=O)n1-c1ccccc1)N1CCOCC1	6.0*	-1	0	-10	3	0
CCN(C)c1ccc(/C=N\n2nnnc2N)cc1	0	-1	1	.	12*	-1
Cc1ccc(C2CCC3(CCC(=O)N3CCO)CC2)cc1 (stereo not given)	-2	-1	.	8	-3	0
COc1ccc(NC(=O)NC(C)C2CC3CCC2C3)cc1 (stereo not given)	1	17*	2	-5	-4	0
C/C(=N\OC(=O)c1ccc(Br)cc1)c1ccccn1	2	0.9*	1	6	0	0
CN(C)CCCN=c1cc(-c2ccccc2)oc2ccc(Cl)cc12	5	0	6.3*	-7	10	4.4*
C[C@@H]1CC(=O)NN=C1c1ccc(NN=C(C#N)C#N)cc1	-2	-1	.	7	0	-1
Cc1ccc(CNC(=O)C(OC(=O)c2cccs2)C(C)C)cc1 (stereo not given)	-1	-1	4.6*	1	1	0
Cc1ccn2c(NC(=O)c3ccccc3)c(-c3cccs3)nc2c1	4	-1	-1	-4	0	-1
CC(C)C[C@H]1COc2cc(N3CCSCC3)ccc2S(=O)(=O)N1C	0	-1	.	5	-1	-1
Cc1cccc2nc(=S)n(C(=O)c3ccco3)n12	3	0	4.6*	-2	13*	3
O=C(CCc1ccccc1)N[C@H]1[C@H](OC(=O)c2ccco2)CCC[C@]12C(=O)N(Cc1ccccc1)c1ccccc12	-2	-2	.	2	-4	-1
CN(C)c1ccc(C(=O)NC2CCCCN(Cc3cccc(Cl)c3)C2=O)cc1 (stereo not given)	2	0	.	4	6	1
O=C(NN=C1CCCC1)c1ccn[nH]1	1	1	2	-3	12*	2
O=C(c1ccc2nc(N3CCOCC3)sc2c1)N1CCCC1	2	-1	1	2	2	1
O=C(O)COc1ccc(Br)cc1/C=N\Nc1ccccn1	.	.	4.7*	.	.	.
C[C@H](CO)N1C[C@H](C)[C@H](CN(C)C(=O)Cc2ccncc2)Oc2ncc(Br)cc2C1=O	-2	-2	1	7	-4	3.8*
COC(=O)C[C@H]1CC[C@H]2[C@H](COc3ccc(NS(=O)(=O)c4cccc(F)c4)cc3C(=O)N2C)O1	0	0	.	1	4	-1
